“And” between values parts separate entries of the source, which are not always exact repeats. Equal values may be shown once. Unmarked numbers belong to inactive results. Inconclusive results are not listed. Where a call stands in place of a potency, no number is given. The source made the active and inactive calls. Unless noted, the call rests on the fitted dose curve; in most records, active means well fitted curve in the direction sought with a large enough effect in the repeat runs; inconclusive means weak or mixed curves; inactive means no such curve, though single readings can be large; an effect the other way counts as inactive or inconclusive.
What was measured:
[1] = qHTS assay to test for compound auto fluorescence at 535 nm (green) in HEK293 cells (AID 720680)
[2] = qHTS assay to test for compound auto fluorescence at 460 nm (blue) in HEK293 cell free culture (AID 720681)
Outline: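 Test compounds were pinned into cell-free culture medium (DMEM with 10% FBS) and fluorescence was read directly at Ex/Em 405/460 nm. Signals were expressed as fluorescence equivalents of triamterene, with DMSO vehicle as control.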

[3] = qHTS assay to test for compound auto fluorescence at 535 nm (green) in HEK293 cell free culture (AID 720682)
Outline: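 Green-channel intensity (Ex/Em 485/535 nm) was recorded from compound-treated wells containing only DMEM with 10% FBS. Fluorescein provided the equivalency standard.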

[4] = qHTS assay to test for compound auto fluorescence at 590 nm (red) in HEK293 cell free culture (AID 720683)
Outline: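 Tox21 10K library compounds were pinned into cell-free DMEM with 10% FBS and fluorescence was read at excitation 540 nm. Activity is expressed as Rose Bengal sodium equivalency.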

[5] = qHTS assay to test for compound auto fluorescence at 590 nm (red) in HepG2 cell free culture (AID 720684)
Outline: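 Readout: intrinsic compound fluorescence at 590 nm emission after 540 nm excitation, scaled to Rose Bengal sodium. Matrix was cell-free MEM with 10% FBS; DMSO vehicle wells served as control.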

[6] = qHTS assay to test for compound auto fluorescence at 460 nm (blue) in HepG2 cell free culture (AID 720685)
Outline: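 Cell-free plates of MEM plus 10% FBS received 23 nL compound or DMSO vehicle; blue-channel (405/460 nm) intensity scored against triamterene as reference fluorophore.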

[7] = qHTS assay to test for compound auto fluorescence at 535 nm (green) in HepG2 cell free culture (AID 720686)
[8] = qHTS assay to test for compound auto fluorescence at 460 nm (blue) in HepG2 cells (AID 720687)
Outline: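 Cells (2,000/well in MEM with 10% FBS) attached overnight at 37 C, then were exposed to compound or DMSO for 1 hr at 37 C, 5% CO2. Fluorescence read at Ex/Em 405/460 nm, expressed as triamterene-equivalent signal.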

[9] = qHTS assay for identifying genotoxic compounds that show differential cytotoxicity against isogenic chicken DT40 cell lines with known DNA damage response pathways - wild type cell line (AID 743012); further: nearly all actives have a fitted effect of over 60% in size; further: potency means the concentration at half of the fitted maximal effect
Outline: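 300 wt DT40 cells/well; cpd (DMSO) pintool-transferred after ~0.5 h at 37 C/5% CO2; 40 h incubation; CellTiter-Glo added, 30 min RT; luminescence read.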

[10] = qHTS assay for identifying genotoxic compounds that show differential cytotoxicity against isogenic chicken DT40 cell lines with known DNA damage response pathways - Rad54/Ku70 mutant cell line (AID 743015); further: nearly all actives have a fitted effect of over 60% in size; further: potency means the concentration at half of the fitted maximal effect
[11] = qHTS assay to identify small molecule antagonists of the androgen receptor (AR) signaling pathway - cell viability counter screen (AID 743033; further: nearly all actives have a fitted effect of over 45% in size; further: potency means the concentration at half of the fitted maximal effect)
[12] = biological target: Androgen receptor (Homo sapiens) (UniProt P10275); experiment: qHTS assay to identify small molecule agonists of the androgen receptor (AR) signaling pathway using the MDA cell line (AID 743040; further: nearly all actives have a fitted effect of over 20% in size)
Sequence of Androgen receptor (Homo sapiens) (P10275 whole entry, looked up): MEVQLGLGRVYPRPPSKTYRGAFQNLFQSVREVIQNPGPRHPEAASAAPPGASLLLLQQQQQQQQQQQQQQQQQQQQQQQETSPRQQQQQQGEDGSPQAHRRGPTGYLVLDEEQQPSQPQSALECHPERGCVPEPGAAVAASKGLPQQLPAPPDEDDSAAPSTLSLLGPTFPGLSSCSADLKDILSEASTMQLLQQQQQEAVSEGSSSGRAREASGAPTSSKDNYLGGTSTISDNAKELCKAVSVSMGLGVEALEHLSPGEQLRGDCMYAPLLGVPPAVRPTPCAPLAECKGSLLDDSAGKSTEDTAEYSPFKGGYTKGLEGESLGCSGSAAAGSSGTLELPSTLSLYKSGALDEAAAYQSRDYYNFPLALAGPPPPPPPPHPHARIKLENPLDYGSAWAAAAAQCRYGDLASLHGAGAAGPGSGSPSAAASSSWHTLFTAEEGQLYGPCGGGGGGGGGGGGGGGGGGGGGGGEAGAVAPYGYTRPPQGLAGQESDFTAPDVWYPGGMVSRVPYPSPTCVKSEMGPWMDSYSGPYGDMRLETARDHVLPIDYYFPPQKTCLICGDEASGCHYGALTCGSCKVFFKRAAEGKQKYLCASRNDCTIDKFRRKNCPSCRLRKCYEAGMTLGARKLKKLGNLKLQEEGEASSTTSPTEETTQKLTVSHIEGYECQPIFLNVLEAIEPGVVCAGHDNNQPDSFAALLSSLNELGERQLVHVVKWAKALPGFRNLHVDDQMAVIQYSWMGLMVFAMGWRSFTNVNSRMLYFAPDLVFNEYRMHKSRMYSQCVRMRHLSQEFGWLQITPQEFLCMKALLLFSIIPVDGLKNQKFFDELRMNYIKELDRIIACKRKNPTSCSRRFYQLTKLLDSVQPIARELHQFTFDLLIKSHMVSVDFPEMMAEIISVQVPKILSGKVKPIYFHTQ
Outline: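 Agonist activity is measured as luciferase luminescence in human MDA-kb2 cells whose MMTV reporter responds to both AR and GR. Compounds in DMSO incubate 16 h at 37C, 0% CO2, and ONE-Glo is read after 30 min.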

[13] = qHTS assay to identify small molecule antagonists of the glucocorticoid receptor (GR) signaling pathway - cell viability counter screen (AID 720693); further: nearly all actives have a fitted effect of over 55% in size; further: potency means the concentration at half of the fitted maximal effect
[14] = biological target: Androgen receptor (Homo sapiens) (UniProt P10275); experiment: qHTS assay to identify small molecule antagonists of the androgen receptor (AR) signaling pathway (AID 743035; active means well fitted inhibition curve with a large enough effect in the signal ratio in the repeat runs, not every such curve was filed as active; the % refers to the signal ratio; further: potency means the concentration at half of the fitted maximal effect)
Outline: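 In this cell-based reporter screen, compounds were tested in concentration series against R1881-activated HEK293 cells expressing beta-lactamase under UAS control; after 16 h at 37C, FRET substrate was added and fluorescence read 2 h later.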

[15] = biological target: Androgen receptor (Homo sapiens) (UniProt P10275); experiment: qHTS assay to identify small molecule agonists of the androgen receptor (AR) signaling pathway (AID 743036; active means well fitted activation curve with a large enough effect in the signal ratio in the repeat runs, with a control signal flat, not every such curve was filed as active; the % refers to the signal ratio)
Outline: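 Cell-based FRET reporter assay: HEK293 line with a UAS-beta-lactamase construct, compounds added in DMSO, 16 h exposure at 37C, then 2 h substrate step at room temperature and fluorescence intensity read.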

[16] = qHTS assay to identify small molecule antagonists of the androgen receptor (AR) signaling pathway using the MDA cell line - cell viability counter screen (AID 743041; further: nearly all actives have a fitted effect of over 45% in size; further: potency means the concentration at half of the fitted maximal effect)
Outline: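 qHTS viability read-out; MDA-kb2 AR-luc; R1881-stimulated; 16 h exposure at 37C, 0% CO2; CellTiter-Fluor, 30 min; fluorescence intensity.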

[17] = qHTS assay for identifying genotoxic compounds that show differential cytotoxicity against isogenic chicken DT40 cell lines with known DNA damage response pathways - Rev3 mutant cell line (AID 743014); further: nearly all actives have a fitted effect of over 55% in size; further: potency means the concentration at half of the fitted maximal effect

CC(C)(C)NC(=O)[C@@H]1C[C@@H]2CCCC[C@@H]2CN1C[C@@H](O)[C@H](Cc1ccccc1)NC(=O)[C@H](CC(N)=O)NC(=O)c1ccc2ccccc2n1
outcome [1]: inactive
Potency [2]: inactive
outcome [3]: inactive
Potency [4]: inactive
Potency [5]: inactive
Potency [6]: inactive
Potency [7]: inactive
Potency [8]: inactive
Potency [9]: 26.6 µM (active)
Potency [10]: 16.8 µM (active) and 55.2 µM (active)
Potency [11]: 49.6 µM (active)

OCc1c[nH]c2ccccc12
outcome [1]: inactive
Potency [2]: inactive
outcome [3]: inactive
Potency [4]: inactive
Potency [5]: inactive
Potency [6]: inactive
Potency [7]: inactive
Potency [8]: inactive
Potency [9]: 30.6 µM (active)
Potency [10]: 64.8 µM (active)
Potency [12]: inactive

O=C(O)c1ccc(Cl)c(Cl)c1
outcome [1]: inactive
Potency [2]: inactive
outcome [3]: inactive
Potency [4]: inactive
Potency [5]: inactive
Potency [6]: inactive
Potency [7]: inactive
Potency [8]: inactive
Potency [13]: inactive
Potency [9]: inactive
Potency [10]: inactive
Potency [11]: inactive
Potency [14]: inactive
Potency [15]: inactive
Potency [12]: inactive
Potency [16]: inactive

N=C1C=CC(=C(c2ccc(N)cc2)c2ccc(N)cc2)C=C1
outcome [1]: inactive
Potency [2]: inactive
outcome [3]: inactive
Potency [4]: inactive
Potency [5]: inactive
Potency [6]: inactive
Potency [7]: inactive
Potency [8]: inactive
Potency [9]: 9.69 µM (active)
Potency [17]: 6.86 µM (active)
Potency [10]: 7.7 µM (active)
Potency [11]: 15.5 µM (active)
Potency [14]: 2.19 µM (active)
Potency [12]: inactive
Potency [16]: 15.4 µM (active)

O=C1CCCCCN1SSN1CCCCCC1=O
outcome [1]: inactive
Potency [2]: inactive
outcome [3]: inactive
Potency [4]: inactive
Potency [5]: inactive
Potency [6]: inactive
Potency [7]: inactive
Potency [8]: inactive
Potency [13]: inactive
Potency [9]: 13.7 µM (active)
Potency [17]: 19.3 µM (active)
Potency [10]: 15.4 µM (active)
Potency [16]: inactive

O=c1[nH]cnc2nc[nH]c12
outcome [1]: inactive
Potency [2]: inactive
outcome [3]: inactive
Potency [4]: inactive
Potency [5]: inactive
Potency [6]: inactive
Potency [7]: inactive
Potency [8]: inactive
Potency [13]: inactive
Potency [17]: inactive
Potency [10]: inactive
Potency [11]: inactive
Potency [16]: inactive

CC(C)(C)CC(C)(C)c1ccc(OCCOCC[N+](C)(C)Cc2ccccc2)cc1
outcome [1]: inactive
Potency [2]: inactive
outcome [3]: inactive
Potency [4]: inactive
Potency [5]: inactive
Potency [6]: inactive
Potency [7]: inactive
Potency [8]: inactive
Potency [13]: 19.5 µM (active)
Potency [9]: 668 nM (active) and 1.53 µM (active)
Potency [10]: 1.06 µM (active) and 1.93 µM (active)
Potency [11]: 21.3 µM (active) and 7.75 µM (active)
Potency [16]: 24.8 µM (active) and 38.5 µM (active)

CCCCCCCCCCCC[N+](C)(C)CCCCCCCCCCCC
outcome [1]: inactive
Potency [2]: inactive
outcome [3]: inactive
Potency [4]: inactive
Potency [5]: inactive
Potency [6]: inactive
Potency [7]: inactive
Potency [8]: inactive
Potency [13]: 24.5 µM (active)
Potency [9]: 4.33 µM (active)
Potency [10]: 4.33 µM (active)
Potency [11]: 19.5 µM (active)
Potency [16]: 27.3 µM (active)

CC[C@H]1O[C@]2(CC[C@@H]1C)C[C@@H]1C[C@@H](C/C=C(\C)C[C@@H](C)/C=C/C=C3\CO[C@@H]4[C@H](O)C(C)=C[C@@H](C(=O)O1)[C@]34O)O2
outcome [1]: inactive
Potency [2]: inactive
outcome [3]: inactive
Potency [4]: inactive
Potency [5]: inactive
Potency [6]: inactive
Potency [7]: inactive
Potency [8]: inactive
Potency [13]: 13.7 µM (active)
Potency [9]: 6.06 µM (active)
Potency [10]: 6.06 µM (active)
Potency [11]: inactive

COc1c(C)c2c(c(O)c1C/C=C(\C)CCC(=O)O)C(=O)OC2
fluorescence, % of fluorescein [1]: -0.0651% [at 18.6 µM]
fluorescence, % of fluorescent control [2]: -0.004% [at 18.6 µM]
activity change [3]: -0.148% [at 18.6 µM]
fluorescence, % of fluorescent control [4]: 0.195% [at 18.6 µM]
fluorescence, % of Rose Bengal [5]: 0.0127% [at 18.6 µM]
fluorescence, % of fluorescent control [6]: 0.227% [at 18.6 µM]
fluorescence, % of fluorescein control [7]: -0.0501% [at 18.6 µM]
fluorescence, % of fluorescent control [8]: -0.0404% [at 18.6 µM]
Potency [13]: inactive
Potency [9]: 0.16 µM (active)
Potency [10]: 0.202 µM (active)
Potency [16]: inactive

[Cl][Au]([Cl])[Cl]
outcome [1]: inactive
Potency [2]: inactive
outcome [3]: inactive
Potency [4]: inactive
Potency [5]: inactive
Potency [6]: inactive
Potency [7]: inactive
Potency [8]: inactive
Potency [9]: 13.7 µM (active)
Potency [17]: 12.2 µM (active)
Potency [10]: 13.7 µM (active)
Potency [11]: 21.9 µM (active)
Potency [16]: 48.6 µM (active)

CCCCN(CCCC)c1ccc(C(=O)c2ccccc2C(=O)O)c(O)c1
outcome [1]: inactive
Potency [2]: inactive
outcome [3]: inactive
Potency [4]: inactive
Potency [5]: inactive
Potency [6]: inactive
Potency [7]: inactive
Potency [8]: inactive
Potency [17]: inactive
Potency [11]: inactive
Potency [14]: 39.3 µM (active)
Potency [12]: inactive
Potency [16]: inactive

C=C(C)C(=O)OCC(O)COc1ccc(C(C)(C)c2ccc(OCC(O)COC(=O)C(=C)C)cc2)cc1 (stereo not drawn)
outcome [1]: inactive
Potency [2]: inactive
outcome [3]: inactive
Potency [4]: inactive
Potency [5]: inactive
Potency [6]: inactive
Potency [7]: inactive
Potency [8]: inactive
Potency [9]: 5.45 µM (active)
Potency [17]: 6.86 µM (active)
Potency [10]: 6.86 µM (active)
Potency [11]: 24.5 µM (active)
Potency [16]: 21.7 µM (active)

C/C=C1/C(=O)C[C@H]2[C@@H]3CCC4=CC(=O)CC[C@]4(C)[C@H]3CC[C@]12C
outcome [1]: inactive
Potency [2]: inactive
outcome [3]: inactive
Potency [4]: inactive
Potency [5]: inactive
Potency [6]: inactive
Potency [7]: inactive
Potency [8]: inactive
Potency [9]: 21.6 µM (active)
Potency [17]: 13.6 µM (active)
Potency [10]: 19.3 µM (active)
Potency [16]: inactive

CCC(C)(C)C1CCCCC1OC(C)=O (stereo not drawn)
outcome [1]: inactive
Potency [2]: inactive
outcome [3]: inactive
Potency [4]: inactive
Potency [5]: inactive
Potency [6]: inactive
Potency [7]: inactive
Potency [8]: inactive
Potency [13]: inactive
Potency [9]: inactive
Potency [10]: inactive
Potency [11]: inactive
Potency [16]: inactive
